# Assay outcomes deposited in PubChem by National Center for Advancing Translational Sciences (NCATS).
# MARV entry inh: blocks Marburg virus binding to or entry into cells. actives 1.8% (n = 300,000). Marburg virus pseudotyped entry inhibition, cell reporter. Potency, µM (series often up to 37.8 µM), for inactives: at the top dose activity change, negative = inhibition, actives largely listed as inhibitors; calls by dose curve; tested in HEK293 cells; further: potency means the concentration at half of the fitted maximal effect
# Lassa entry inh: Lassa virus entry inhibition. AID 540256. actives 1.2% (n = 300,000). Lassa virus pseudotype entry inhibition, cell reporter. Potency, µM (highest dose often 37.9 µM), for the others: at the highest dose activity change, negative = inhibition, most hits filed as inhibitors; calls by dose curve; tested in HEK293 cells; further: potency means the concentration at half of the fitted maximal effect; nearly all actives have a fitted effect of over 50% in size
# VACV mCherry inh: inhibitors of vaccinia virus infection (mCherry reporter signal). AID 720579. actives 0.63% (n = 310,000). Potency, µM (titrated, usually from 36.5 µM), without a hit: top-dose activity change, negative = inhibition, hits mostly inhibitors. Vaccinia virus mCherry reporter infection, fluorescence; calls by dose curve; tested in A549 cells; further: potency means the concentration at half of the fitted maximal effect; nearly all actives have a fitted effect of over 35% in size
# HCMV inh: human cytomegalovirus inhibition; HFF cells, HCMV-luciferase reporter, 72 h; stronger effect = lower value; activity change, negative = inhibition, % at 57.5 µM; actives 4.5% (n = 410,000); AID 1259415; in the data active means activity change below about -60%; inconclusive means no clear call, values can overlap the other calls; inactive means above about -39%
#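 Screen run at 2 compound doses on HFFs infected with reporter HCMV, MOI 1 PFU/cell. Luciferase activity from cell lysates at 72 h post infection gave inhibition relative to buffer-only and Salinomycin wells.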
# HCV inhibitor: blocks hepatitis C virus. Potency, µM (series often up to 41.8 µM), for the others: at the highest dose activity change, negative = inhibition, hits mostly inhibitors. Huh7.5.1 HCVcc-Cre infection, luciferase reporter, 44 h. actives 3.4% (n = 340,000); active means well fitted inhibition curve with a large enough effect; inconclusive means small, poorly fitted or top-dose-only effect, or another doubt; inactive means no such curve, though single readings can be large or run the other way; further: potency means the concentration at half of the fitted maximal effect
#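 Compounds are dispensed onto cells plated 4 h earlier at 1,000 per well, with HCVcc-Cre virus (about 0.5 moi) added next. Following 44 h of culture, luminescent signal is measured for 15 sec after 15 min with substrate at room temperature.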
# Vaccinia Venus: vaccinia inhibition (Venus reporter) | Potency, µM (titrated, usually from 36.5 µM), inactives show at the highest dose activity change, negative = inhibition, usual class: inhibitors | Vaccinia virus Venus reporter expression, fluorescence | actives 0.46% (n = 330,000); calls by dose curve; tested in A549 cells; further: potency means the concentration at half of the fitted maximal effect; nearly all actives have a fitted effect of over 30% in size
# * hit, by the source's call; i = inactive; ? = inconclusive; nt = not tested or not shown; [ ] = another dose, or the depositor's remark. This is a sample that favours compounds with a hit; in the whole collection about 7.8% have one here. On the % scale 0 is the no-effect control and ±100 the full control effect.
SMILES,MARV entry inh,Lassa entry inh,VACV mCherry inh,HCMV inh,HCV inhibitor,Vaccinia Venus
Cc1csc(C)[n+]1CCC1CCCCC1,nt,nt,-22%,nt,nt,?
COc1ccc(-c2cn3cc(C)ccc3n2)cc1Br,14µM*,?,-27%,194,?,-21%
C=CCOC(=O)N[C@H](c1ccc(-c2ccccc2)cc1)[C@H](C)C=CCC(=O)OC,-4%[14.2 µM],?,nt,nt,nt,nt
Cc1nc(Sc2ccc(Br)cc2)c(C#N)c(C)c1[N+](=O)[O-],?,?,-14%,-77*,?,-29%
Cc1ccc(-c2cc3ncc(C(=O)c4cc(Cl)c(C)cc4O)cn3n2)cc1,?,7%[46.1 µM],-13%,6,nt,-5%
COc1cccc(CNC(=O)CSc2nc3ccccc3nc2Cc2ccc(C)cc2)c1OC,nt,0%[46.1 µM],-15%,-92*,nt,-13%
CCC1CCCCN1CCCNC(=O)c1ccc2c(c1)N(Cc1ccc(Cl)cc1)C(=O)c1ccccc1S2(=O)=O (stereo not drawn),?,?,-24%,-106*,nt,-24%
COc1ccccc1NC(=O)N1CCc2[nH]c3ccc(F)cc3c2C1,2%,-18%,nt,3,10µM*,?
O=C(c1ccco1)N1CCN(C(=O)c2cc3sccc3n2Cc2ccccc2)CC1,-6%,?,nt,-71*,-27%,nt
COc1ccc(-c2c(C)nn3c(C)cc(C)nc23)cc1,13%,6%,-16%,-30,11µM*,-14%
Cc1ccccc1-c1nc(CNC(=O)Nc2ccccc2)c(C)o1,nt,9%[46.1 µM],5%,-18,nt,1%
C[C@H]1O[C@@H](O[C@H]2[C@@H](O)C[C@H](O[C@H]3[C@@H](O)C[C@H](O[C@H]4CC[C@@]5(C)[C@H](CC[C@@H]6[C@@H]5CC[C@]5(C)[C@@H](C7=CC(=O)OC7)CC[C@]65O)C4)O[C@@H]3C)O[C@@H]2C)C[C@H](O)[C@@H]1O,0.058µM*,0.21µM*,7.1µM*,nt,-11%[8.37 µM],0.089µM*
COc1cc(-c2cnc3ccccc3c2)cc2c1OCCN(C(=O)CCC(=O)c1ccc(F)cc1)C2,nt,nt,-8%,nt,nt,-2%
CSc1nc2ccc(Br)cc2[nH]1,?,-1%,-4%,-40,0%,-14%
Cn1c(=O)c2nc(SCC(=O)Nc3cc(Cl)cc(Cl)c3)n(C)c2n(C)c1=O,nt,27%[46.1 µM],-15%,-8,nt,-16%
COCCN(Cc1cc2cc(C)ccc2n2nnnc12)C(=S)Nc1cccc(C)c1,?,-25%,nt,54,11µM*,nt
C[C@@H](N)[C@@H](O)c1ccc(O)c(O)c1,13µM*,?,nt,nt,nt,nt
CCOc1ccc(CCNC(=O)c2ccc3ccccc3n2)cc1OCC,nt,nt,nt,92,11µM*,nt
Cc1cccc(CNc2ccc(C(CC(N)=O)NC(=O)Cc3cccc4ccccc34)cc2[N+](=O)[O-])c1 (stereo not drawn),nt,nt,-8%,-79*,-29%,-13%
S=C(Nc1ccccc1Cl)NC1CCN(Cc2ccccc2)CC1,?,-17%,-21%,-34,?,-21%
Cc1cccn2c(=O)c3cc(C(=O)NC4CCCC4)c(=N)n(CCCN4CCOCC4)c3nc12,3.5µM*,-12%[46.1 µM],-1%,-25,-19%,-15%
Clc1ccc(OCCSc2ncccn2)c(Br)c1,?,-25%,-13%,93,11µM*,-13%
O=C(c1noc2c1CCCCC2)N1CCN(c2ccc(Cl)cc2)CC1,nt,-12%[46.1 µM],i,?,nt,-12%
CN(C(=O)C1CCN(S(=O)(=O)c2cccs2)CC1)C1CCCCC1,10%,-12%,-14%,-27,21%,-11%
COc1ccc(Br)cc1CNC(=O)CCCn1c(=O)c2cccn2c2ccccc21,nt,-8%[46.1 µM],-9%,-30,nt,-11%
SMILES,MARV entry inh,Lassa entry inh,VACV mCherry inh,HCMV inh,HCV inhibitor,Vaccinia Venus
O=C(Nc1ccc2c(c1)CCCN2C(=O)c1ccco1)c1cc([N+](=O)[O-])ccc1Cl,?,2.5µM*,?,-6,?,-6%
CCn1cnc2sc(C(=O)N(Cc3ccc(N(C)C)cc3)Cc3ccco3)c(C)c2c1=O,5µM*,?,nt,-18,-6%,-24%
COc1ccc(C)cc1S(=O)(=O)NCCC1=CCCCC1,20%,2%,nt,31,35µM*,nt
C/C(=N\Nc1nc(C)cc(C)n1)c1ccc(N2CCOCC2)cc1,nt,nt,nt,-69*,-20%,nt
O=C(CCCc1nc(-c2ccc(Cl)cc2)no1)Nc1cccnc1,-49%,?,nt,-72*,?,nt
Fc1ccc(-[n+]2nc(Nc3ccccc3)sc2-c2c3ccccc3cc3ccccc23)cc1,nt,nt,-13%,-98*,-8%[8.37 µM],?
O=C(Nc1nc(-c2ccco2)c(-c2ccco2)s1)c1c(F)cccc1Cl,nt,nt,nt,-19,14µM*,nt
CCOC(=O)c1ccc(N=c2sc(C(=O)OC)cc(=O)n2-c2ccc(C(=O)OCC)cc2)cc1,-12%,-14%,i,195,10µM*,-12%
Cn1cc(S(=O)(=O)c2cccc(Cl)c2)c(=O)c2cc(F)c(N3CCN(c4ccc(F)cc4)CC3)cc21,nt,-12%[46.1 µM],-3%,-40,nt,-21%
COc1ccc(CNC(=O)CN(c2ccc(C(C)C)cc2)S(=O)(=O)c2c(C)noc2C)cc1,nt,nt,nt,-31,10µM*,nt
C/C(=N\Nc1nc(C)cc(-c2ccccc2)n1)c1ccc(O)cc1,nt,nt,nt,-89*,11µM*,nt
O=C1CN(C(=O)Cc2ccccc2)C(c2ccc(F)cc2)c2cc(Br)ccc2N1 (stereo not drawn),10µM*,?,-18%,15,nt,-17%
Cc1ccc(NC(=O)C2CCC(CNS(=O)(=O)c3cccs3)CC2)cc1C (stereo not drawn),nt,-3%[46.1 µM],-10%,-22,nt,-13%
COc1ccc2c3c(n(C)c2c1)[C@H](CO)N(C(C)=O)CC31CCN(C(=O)C2CCOCC2)CC1,nt,nt,nt,36,nt,nt
COc1cc(NC(=S)NC(=O)CCc2ccccc2)cc(OC)c1,23%,-14%,-3%,-84*,nt,-11%
Cc1nn2c(=O)cc(COC(=O)c3ccccc3NC(=O)C(C)Oc3ccccc3)nc2s1 (stereo not drawn),nt,11%[46.1 µM],i,-30,nt,-21%
NS(=O)(=O)c1ccc(CCNCc2ccccc2OCc2ccc(F)cc2)cc1,?,?,-2%,-67*,?,-16%
Fc1ccc(-c2nnn(Cc3ccccc3Cl)n2)cc1,?,?,i,5,2µM*,-2%
O=C(c1ccc(N2CCCCC2)c([N+](=O)[O-])c1)N1CCN(S(=O)(=O)c2ccccc2)CC1,-3%[46.1 µM],?,-17%,-19,?,-3%
COc1cccc(CC(=O)Nc2cc(S(=O)(=O)N3CCCCC3)ccc2C)c1,nt,nt,nt,25,?,nt
COc1ccccc1N1CCN(C(=O)CSc2nc3ccccc3nc2N2CCCCC2)CC1,nt,nt,-22%,-21,?,-26%
CC(C)Sc1nc2ccc(Br)cc2[nH]1,?,7%[46.1 µM],-1%,-102*,6%,-3%
COc1ccc(CCN2C(=O)N(c3cccc(C)c3)C(=O)C2CC(=O)Nc2ccccc2)cc1OC (stereo not drawn),-28%[46.1 µM],-22%[46.1 µM],1%,5,nt,0%
COc1ccc(N2CC(NC(=O)c3ccc(S(=O)(=O)N4CCOCC4)cc3)CC2=O)cc1 (stereo not drawn),nt,-4%[46.1 µM],-2%,-29,nt,-13%
Cc1cc(N2CCN(c3nc4ccccc4s3)CC2)n2ncnc2n1,?,?,nt,-102*,3.2µM*,nt
